This is an account of results in PubChem BioAssay.

Assay [1] is described as follows: antimalarial activity against Dd2 strain (AID 2302;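 active means growth inhibition above 50% at the single 2 µM test dose, taken to imply half-maximal potency below 2 µM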;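 further: 0% = DMSO untreated growth and 100% = chloroquine plus artemisinin killed control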). The settings on record: P. falciparum Dd2 in RBCs, LDH growth readout, 72 h; at 2 µM; hits give high values.
A short description of assay [2]: human hepatoma cell viability loss – ATP luminescence, cytotoxicity control for P. falciparum antimalarial project, primary screen (AID 2303;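 active means inhibition above 50%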;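 further: 0% = DMSO wells and 100% = digitonin-killed cells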). The settings on record: HepG2 viability, 24-48 h, at 10 µM, hits give high values.
Assay [3] addresses L-lactate dehydrogenase (Plasmodium falciparum (isolate CDC / Honduras)) (UniProt Q27743). The experiment in a line: PfLDH activity inhibition – cell lysate, 3D7 strain, counter-screen for P. falciparum growth inhibition project (AID 2304).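 Further: 0% = vehicle and 100% = reference inhibitor.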 The settings on record: P. falciparum 3D7 crude extract, LDH APAD/NBT absorbance; at 2 µM; hits give high values.
The nature of assay [4]: inhibition of 3D7 malaria parasite growth – strain 3D7 (AID 2306).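 Further: 0% = DMSO wells and 100% = chloroquine plus artemisinin control wells.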 The conditions noted are these: P. falciparum 3D7 erythrocytic growth, LDH absorbance, 72 h; at 2 µM; hits give high values.
Assay [5] addresses Calcium-dependent protein kinase 1 (Plasmodium falciparum (isolate 3D7)) (UniProt P62344). Put plainly: PfCDPK1 kinase inhibitors, biochemical, TCAMS library (AID 1159585; cut-off not given, nearly all actives have IC50 up to about 0.98 µM;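 further: inhibitors leave more ATP so luminescence rises with inhibition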). The settings on record: recombinant PfCDPK1, Kinase-Glo ATP depletion luminescence.
In assay [6] the target is Plasmodium falciparum protein kinase 6 (PK6, PF3D7_1337100) (UniProt Q8IDW1). The experiment in a line: PfPK6 kinase inhibitors, biochemical, TCAMS library (AID 1159586). The conditions noted are these: recombinant PfPK6, Kinase-Glo ATP depletion luminescence.
Sequence of Plasmodium falciparum protein kinase 6 (PK6, PF3D7_1337100) (Q8IDW1 1-305): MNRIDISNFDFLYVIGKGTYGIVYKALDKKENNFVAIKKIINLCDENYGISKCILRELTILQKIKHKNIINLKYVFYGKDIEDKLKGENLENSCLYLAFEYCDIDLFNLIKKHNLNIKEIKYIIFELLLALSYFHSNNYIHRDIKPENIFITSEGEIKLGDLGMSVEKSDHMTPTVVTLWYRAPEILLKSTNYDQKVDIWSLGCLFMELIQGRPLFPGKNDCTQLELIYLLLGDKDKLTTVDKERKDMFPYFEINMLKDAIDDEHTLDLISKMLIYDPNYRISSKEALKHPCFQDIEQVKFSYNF
Assay [7] has as its target Protein kinase 7 (PK7), Plasmodium falciparum 3D7 (PF3D7_0213400) (UniProt Q7YTF7). The experiment in a line: inhibition of Plasmodium PK7 catalytic activity – biochemical, TCAMS antimalarial set, Kinase-Glo luminescence (AID 1159587). The conditions noted are these: recombinant PfPK7, Kinase-Glo ATP depletion luminescence.
Assay [8] has as its target Calcium-dependent protein kinase 4 (Plasmodium falciparum (isolate 3D7)) (UniProt Q8IBS5). The experiment in a line: PfCDPK4 kinase inhibitors, biochemical, TCAMS library (AID 1159588; cut-off not given, nearly all actives have IC50 up to about 0.91 µM). The conditions noted are these: recombinant PfCDPK4, Kinase-Glo ATP depletion luminescence.

Molecules are shown by their SMILES. A number with no mark means an inactive call. For some of these results: Measured potencies and affinities stand elsewhere. Activity calls are given as the source filed them. Unless noted, how the calls were made is not given here.

Sequence of Calcium-dependent protein kinase 1 (Plasmodium falciparum (isolate 3D7)) (P62344 whole entry, looked up): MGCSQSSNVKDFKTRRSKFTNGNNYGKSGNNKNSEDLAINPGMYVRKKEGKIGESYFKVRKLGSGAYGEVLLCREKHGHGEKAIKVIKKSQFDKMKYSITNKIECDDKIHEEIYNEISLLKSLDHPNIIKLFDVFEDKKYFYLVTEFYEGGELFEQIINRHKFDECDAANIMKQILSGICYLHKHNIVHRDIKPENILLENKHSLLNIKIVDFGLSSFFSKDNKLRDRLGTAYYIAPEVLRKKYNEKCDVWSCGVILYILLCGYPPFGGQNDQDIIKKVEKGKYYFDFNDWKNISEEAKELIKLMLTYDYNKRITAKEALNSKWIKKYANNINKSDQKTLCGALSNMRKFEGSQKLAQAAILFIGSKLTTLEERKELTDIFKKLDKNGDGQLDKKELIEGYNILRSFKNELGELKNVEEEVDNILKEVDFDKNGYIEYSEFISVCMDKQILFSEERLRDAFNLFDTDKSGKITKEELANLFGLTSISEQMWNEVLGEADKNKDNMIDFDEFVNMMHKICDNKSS
Sequence of L-lactate dehydrogenase (Plasmodium falciparum (isolate CDC / Honduras)) (Q27743 whole entry, looked up): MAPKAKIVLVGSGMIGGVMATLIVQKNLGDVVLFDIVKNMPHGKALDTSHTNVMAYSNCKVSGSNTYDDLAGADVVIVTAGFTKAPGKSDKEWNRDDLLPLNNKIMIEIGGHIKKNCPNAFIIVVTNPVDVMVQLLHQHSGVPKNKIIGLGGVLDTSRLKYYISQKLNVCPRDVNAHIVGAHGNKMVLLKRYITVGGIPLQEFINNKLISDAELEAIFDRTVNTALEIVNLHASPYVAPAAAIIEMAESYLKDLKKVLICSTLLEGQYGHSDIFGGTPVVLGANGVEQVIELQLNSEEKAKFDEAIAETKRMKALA
Sequence of Protein kinase 7 (PK7), Plasmodium falciparum 3D7 (PF3D7_0213400) (Q7YTF7 1-343): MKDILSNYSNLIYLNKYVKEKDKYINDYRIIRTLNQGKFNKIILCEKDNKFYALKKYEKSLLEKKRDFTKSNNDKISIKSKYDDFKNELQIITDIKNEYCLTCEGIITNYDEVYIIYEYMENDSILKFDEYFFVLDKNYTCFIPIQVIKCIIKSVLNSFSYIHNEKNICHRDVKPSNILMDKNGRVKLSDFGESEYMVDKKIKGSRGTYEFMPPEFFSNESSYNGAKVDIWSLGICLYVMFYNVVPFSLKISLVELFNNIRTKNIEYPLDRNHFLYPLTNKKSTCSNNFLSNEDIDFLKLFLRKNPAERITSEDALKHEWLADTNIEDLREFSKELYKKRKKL
Sequence of Calcium-dependent protein kinase 4 (Plasmodium falciparum (isolate 3D7)) (Q8IBS5 whole entry, looked up): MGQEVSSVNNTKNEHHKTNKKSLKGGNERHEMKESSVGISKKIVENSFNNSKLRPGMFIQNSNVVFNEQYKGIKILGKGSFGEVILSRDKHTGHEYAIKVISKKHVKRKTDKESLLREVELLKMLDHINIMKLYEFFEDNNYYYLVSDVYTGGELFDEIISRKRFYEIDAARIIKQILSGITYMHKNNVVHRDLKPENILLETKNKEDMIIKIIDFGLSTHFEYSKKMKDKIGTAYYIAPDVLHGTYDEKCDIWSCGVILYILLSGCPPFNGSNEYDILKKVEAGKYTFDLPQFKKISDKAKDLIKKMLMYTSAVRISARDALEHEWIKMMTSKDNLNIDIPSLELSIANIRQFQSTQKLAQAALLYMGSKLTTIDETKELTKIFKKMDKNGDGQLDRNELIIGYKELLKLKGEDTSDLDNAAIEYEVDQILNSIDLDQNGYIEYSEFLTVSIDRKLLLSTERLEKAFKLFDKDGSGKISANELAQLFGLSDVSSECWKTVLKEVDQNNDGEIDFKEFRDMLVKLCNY

Turning to `Fc1ccc2nc(-c3cccc(-c4ccc(CNCC5CCCO5)cc4)c3)[nH]c2c1` (stereo not given), the growth inhibition was 98% (active) in assay [1] and 101% (active) in assay [4]. Also, the inhibition is 36% in assay [2] and 0% in assay [3]. Moreover, the outcome in assay [5], in assay [6], in assay [7] and in assay [8] was inactive.

For the compound `O=S(=O)(c1ccc(Oc2ccccc2)cc1)N(CCC(O)(C(F)(F)F)C(F)(F)F)Cc1cccc(O)c1`, the growth inhibition in assay [1] is 99% (active); in assay [4], 102% (active). The inhibition in assay [2] is -13%; in assay [3] it was 5%. Besides, the outcome in assay [5], in assay [6], in assay [7] and in assay [8] was inactive.

Consider `CC(=O)Nc1ccc(C#Cc2ccc(-c3c(C)[nH]c(C)c(Cl)c3=O)cc2)cc1`, for which the growth inhibition was 78% (active) in assay [1] and 90% (active) in assay [4]. Moreover, the inhibition is -3% in assay [2] and -7% in assay [3]. For the same compound, the outcome in assay [5], in assay [6], in assay [7] and in assay [8] was inactive.

Take `CNCCNCc1ccc(-c2ccc(-c3nc4ccccc4[nH]3)s2)cc1`: the growth inhibition in assay [1] was 15%; in assay [4] it was 99% (active). In addition, the inhibition in assay [2] is 11%; in assay [3], 5%. The outcome in assay [5], in assay [6], in assay [7] and in assay [8] was inactive.

Regarding `Fc1ccc2c(NN=Cc3ccc(Cl)cc3)ccnc2c1`, the growth inhibition is 99% (active) in assay [1] and 101% (active) in assay [4]. The inhibition in assay [2] is 7%; in assay [3], -1%. The result in assay [5], in assay [6], in assay [7] and in assay [8] was inactive.
